# Only some compounds are listed: those with a hit (about 11% of all), similar ones and a draw of the others.
# IMPase cell inh: qHTS Assay for Identifying the Cell-Membrane Permeable IMPase Inhibitors. Inositol monophosphatase 1 (Rattus norvegicus), P97697. CHO-M1 cells, IP1 accumulation, HTRF TR-FRET ratio. inhibition (IP1 accumulation), % at 46.1 µM. 120,000 tested, under 10 active; active = well fitted curve in the direction sought with a large enough effect in the signal ratio, not every such curve was filed as active; inconclusive = small, poorly fitted or top-dose-only effect, or a change in a side signal; inactive = no such curve, though single readings can be large or run the other way; the % refers to the signal ratio;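 also: cells stimulated with carbachol in lithium chloride buffer; plate controls were DMSO basal wells for no effect and reference inhibitor wells for full effect; higher means more IMPase inhibition seen as more IP1 and lower FRET ratio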
# Target sequence (P97697 whole entry, looked up): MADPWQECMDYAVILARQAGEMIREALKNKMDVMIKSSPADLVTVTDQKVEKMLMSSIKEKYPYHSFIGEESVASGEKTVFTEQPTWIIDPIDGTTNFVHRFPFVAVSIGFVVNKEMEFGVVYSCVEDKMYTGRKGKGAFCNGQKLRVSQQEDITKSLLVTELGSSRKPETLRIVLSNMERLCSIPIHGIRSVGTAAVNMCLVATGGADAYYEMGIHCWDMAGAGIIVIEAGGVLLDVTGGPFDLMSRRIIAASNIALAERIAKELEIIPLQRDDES
#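 Seeded CHO-M1 cells were dosed with compound at up to 46 uM, stimulated with carbachol for 30 min, then lysed in IP-One detection reagents. Higher IP1 lowers the TR-FRET signal.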
# PNC inhibitor: High Content Assay for Compounds that inhibit the Assembly of the Perinucleolar Compartment | AID 2417, 2010 | activity change (PNC), negative = inhibition, % at 10 µM | 140,000 tested, 3.1% active | PC3M PTB-GFP, PNC prevalence imaging, 16 h; active compounds read low;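 active = readout at or below -70, meaning at least 70% loss of cells showing the perinucleolar compartment, a nuclear body marking cancer cells; inconclusive = readout between -30 and a set limit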;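 also: plate controls were DMSO wells for no effect and camptothecin positive control wells for full effect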
#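 PC3M cells stably expressing PTB-GFP, 750–1000 cells/well, treated 16 h at 37 °C with compound (23 nl of library stock), in duplicate. After paraformaldehyde fixation and Hoechst stain, imaged at 20x; PNC prevalence scored by image analysis.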
# ALDH1A1 block: qHTS Assay for Inhibitors of Aldehyde Dehydrogenase 1 (ALDH1A1); Purified ALDH1A1, NADH fluorescence, propionaldehyde substrate; 220,000 tested, 7.3% active; Aldehyde dehydrogenase 1A1 (Homo sapiens), P00352; Potency, µM (doses to about 75.3 µM), for inactives: at the highest dose activity, negative = inhibition, usual class: inhibitors;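 also: potency is read from the fitted curve at half-maximal effect; plate controls were no enzyme wells and a reference inhibitor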
# Target sequence (P00352 whole entry, looked up): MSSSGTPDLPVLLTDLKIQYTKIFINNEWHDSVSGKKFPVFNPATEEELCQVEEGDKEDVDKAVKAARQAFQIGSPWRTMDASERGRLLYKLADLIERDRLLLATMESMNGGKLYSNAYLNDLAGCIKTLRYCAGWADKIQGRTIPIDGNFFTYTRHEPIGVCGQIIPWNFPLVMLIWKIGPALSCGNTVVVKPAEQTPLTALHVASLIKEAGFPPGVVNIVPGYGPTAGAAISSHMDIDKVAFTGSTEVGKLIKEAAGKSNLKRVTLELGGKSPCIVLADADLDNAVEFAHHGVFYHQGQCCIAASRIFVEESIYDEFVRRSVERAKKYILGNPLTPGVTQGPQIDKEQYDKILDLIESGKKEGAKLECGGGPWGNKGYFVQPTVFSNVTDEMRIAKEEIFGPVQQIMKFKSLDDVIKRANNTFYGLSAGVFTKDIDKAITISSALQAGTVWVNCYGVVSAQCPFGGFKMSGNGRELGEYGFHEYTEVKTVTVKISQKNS
# HPGD inh: qHTS Assay for Inhibitors of HPGD (15-Hydroxyprostaglandin Dehydrogenase); AID 894, 2007; 15-hydroxyprostaglandin dehydrogenase [NAD(+)] (Homo sapiens), P15428; 150,000 tested, 4.3% active; purified HPGD, NADH fluorescence kinetic, PGE2 substrate; Potency, µM, for inactives: at the highest dose activity change, negative = inhibition, hits mostly inhibitors; also: potency is read from the fitted curve at half-maximal effect
#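 NADH formation kinetics: reaction with 30 uM PGE2 and 1 mM NAD+ (final), 20 nM enzyme, Tris-HCl pH 8 with Tween 20, after 15 min compound preincubation at room temperature. Fluorescence change, last versus first of five reads.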
# IMPase Li cell: qHTS Assay for Identifying the Cell-Membrane Permeable IMPase Inhibitors: Potentiation with Lithium. CHO-M1 cells, IP1 TR-FRET (IP-One), carbachol + lithium. Potency, µM (top dose mostly 59.4 µM), inactives show at the top dose activity, negative = IMPase inhibition, hits mostly inhibitors. 210,000 tested, 0.35% active; active = well fitted curve in the direction sought with a large enough effect; inconclusive = small, poorly fitted or top-dose-only effect, or another doubt; inactive = no such curve, though single readings can be large; an effect the other way counts as inactive or inconclusive;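 also: IP1 builds up when IMPase is blocked and the TR-FRET signal falls; potency is read from the fitted curve at half-maximal effect; plate controls were basal vehicle for no effect and high inhibitor control for full effect; nearly all actives have a fitted effect of over 50% in size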
#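 Lithium-sensitised IP1 accumulation assay; M1-expressing CHO cells treated 30 min at 37C with compound. Competitive antibody detection by time-resolved FRET followed a 10 min room-temperature lysis step.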
# 12-hLO inh: qHTS Assay for Inhibitors of 12-hLO (12-human lipoxygenase). purified 12-hLO, xylenol orange hydroperoxide absorbance. Potency, µM (top dose mostly 57.1 µM), inactives show at the highest dose activity change, negative = inhibition, hits mostly inhibitors. 150,000 tested, 0.12% active. AID 1452, 2008; active = well fitted curve in the direction sought with a large enough effect; inconclusive = small, poorly fitted or top-dose-only effect, or another doubt; inactive = no such curve, though single readings can be large; an effect the other way counts as inactive or inconclusive; also: potency is read from the fitted curve at half-maximal effect; nearly all actives have a fitted effect of over 55% in size
#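 Purified human 12hLO (150 nM final) was preincubated with compounds for 15 min at room temperature in 25 mM Hepes pH 7.0, 0.01% Triton X-100, then reacted with 40 uM arachidonic acid for 30 min. Hydroperoxide was detected with ferrous iron/xylenol orange.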
# An asterisk follows results filed as active; ? = inconclusive; · = no result given; [ ] = dose if it differs, or a comment. Unless noted, calls follow the shape of the dose curve; as a rule, active = well fitted inhibition curve with a large enough effect (not every such curve was filed as active); inconclusive = small, poorly fitted or top-dose-only effect, or another doubt; inactive = no such curve, though single readings can be large or run the other way. Unless noted, % is scaled to controls: 0 for no effect and ±100 for the full control effect.
SMILES,IMPase cell inh,PNC inhibitor,ALDH1A1 block,HPGD inh,IMPase Li cell,12-hLO inh
C/C=C/C1=Cc2ccccc2C(CC(=O)OC)N1C(=O)OC (stereo unspecified),·,·,0%[13.5 µM],-5%,2%,5%[11.4 µM]
CCOC(=O)c1ccc(NC(=O)N(CC)CC)cc1,12,-92*,12%,0%,17%[38.3 µM],-2%
CCC(=O)NC(=S)Nc1ccc2oc(-c3ccc(OC)cc3)nc2c1,·,·,-7%,·,-20%,·
Cc1cc(C)n(-c2nc3ccccc3nc2N2CCN(C(=O)c3ccccc3)CC2)n1,2,-29,13µM*,0%,35%[38.3 µM],-5%
CC(=O)OCC1OC(Oc2cc(OC(C)=O)c3c(=O)cc(-c4ccc(OC(C)=O)c(OC(C)=O)c4)oc3c2)C(OC(C)=O)C(OC(C)=O)C1OC(C)=O (stereo unspecified),3,·,-2%,-19%,9%,-1%
O=c1c2sccc2nc(SCc2ccc([N+](=O)[O-])cc2)n1Cc1ccccn1,·,-84*,2%,-5%,25%,-1%
O=C(CN1C(=O)C(=O)c2ccccc21)NC1CCCCC1,4,35,0.89µM*,-6%,11%,-1%
Cc1ccc(-c2csc(N3N=C(c4ccccc4)/C(=C\c4ccc(N(C)C)cc4)C3=O)n2)cc1,-5,11,3.5µM*,-4%,-6%[38.3 µM],-8%
COc1ccc2cccc(N3CCN(CCNC(=O)c4ccc(F)cc4)CC3)c2c1,3,·,?,?,2%,-26%
CSc1nnc2c3cc(C)ccc3n(Cc3ccccc3)c2n1,-3,-6,14µM*,?,?,-5%
Cc1c(C(=O)N(C)C2CCCCC2)sc2nc3ccc(N)cc3n12,·,·,?,8.9µM*,12%,1%[0.00818 µM]
COC(=O)Cn1cc([N+](=O)[O-])nc1C,·,·,-2%,·,-5%,·
S=c1[nH]nc(C2CCCCC2)n1/N=C/C(Cl)=C\c1ccccc1,-3,-27,5%,-27%,-9%,-15%
CCN(CC)S(=O)(=O)c1ccc(C(=O)NCC(c2ccc(OC)cc2)N2CCOCC2)cc1 (stereo unspecified),·,·,0.71µM*,·,3%,·
COCCCNC(=O)C(=O)N/N=C/c1cc2c(cc1Br)OCO2,·,·,0%,·,5%,·
COc1cccc(CN(C)C(=O)c2ccc3nccnc3c2)c1,10,23,2%,28µM*,22%[38.3 µM],3%
CCOC(=O)c1sc(=S)n(-c2ccccc2OC)c1N,1,35,3.2µM*,?,21%[38.3 µM],-1%
COc1ccc(CNc2cc(-c3ccoc3)ncn2)c(OC)c1,·,·,25µM*,·,10%,·
CCN(C(=O)Cn1c(=O)n(-c2ccccc2)c(=O)c2ccc(C(=O)NCc3ccc4c(c3)OCO4)cc21)c1cccc(C)c1,6,·,·,·,·,·
CSc1cccc(NC(=O)/C=C/c2ccco2)c1,·,·,3.2µM*,·,-5%,·
Clc1ccc2ncc(-c3nnnn3-c3ccccc3)c(-c3ccccc3)c2c1,12,?,11µM*,-10%,15%[38.3 µM],0%
Cc1nc2ccc(NC(=O)c3ccc(Cl)c([N+](=O)[O-])c3)cc2s1,-1,-17,5%,-1%,6%,1%
COc1ccc(C(=O)Nc2ccc3cn[nH]c3c2)c(OC)c1,·,·,0%,·,13%,·
Cc1nc(N2C(=O)c3oc4ccccc4c(=O)c3C2c2cccc(OCCC(C)C)c2)sc1C (stereo unspecified),2,·,·,·,·,·
O=C(Nc1ccc(C(=O)N2CCCC2)cc1)c1ccc2c(c1)OCO2,-2,-17,?,6.3µM*,21%[38.3 µM],-1%
SMILES,IMPase cell inh,PNC inhibitor,ALDH1A1 block,HPGD inh,IMPase Li cell,12-hLO inh
N#CC1=C(N)N2C(=C(C#N)C13CCCCC3)SC1CCCCC12O (stereo unspecified),13,?,0.71µM*,-13%,10%,-7%
CCOC(=O)COc1ccc(C(=O)c2ccccc2)c(O)c1,-1,-30,-6%,16µM*,-5%[38.3 µM],-3%
CCOC(=S)SCC(=O)N1CCc2cc(OC)ccc2C1C1C(=O)CCCC1=O (stereo unspecified),2,-99*,11%,-5%,4%,2%
COc1cccc(OCCOCCOc2ccc(C)cc2[N+](=O)[O-])c1,·,?,?,-10%,-2%,0%
O=c1[nH]c2cc3c(cc2cc1CN(Cc1ccccc1)Cc1nnnn1Cc1ccco1)OCCO3,8,22,?,?,0%[38.3 µM],-13%
CC(C)c1nc(NCCO)c2nnn(Cc3ccccc3)c2n1,·,·,-10%,·,1%,·
N#C/C(=C\c1c(N2CCOCC2)nc2ccccn2c1=O)S(=O)(=O)c1ccccc1,-4,1,13µM*,2µM*,-4%[38.3 µM],?
O=C(OCn1cncn1)c1ccc(Cl)cc1Cl,-6,?,-7%,-44%,26%[38.3 µM],7%
Cc1nnc2c(Nc3cccc(O)c3)nc3ccccc3n12,5,·,·,·,·,·
O=C(CSc1nc2sc3c(c2c(=O)n1-c1ccccc1)CCCC3)NCc1ccco1,1,53,?,-22%,3%,0%
CCN(CC)c1ccc2cc(-c3nnc(-c4ccccc4)o3)c(=O)oc2c1,0,-100*,?,-16%,-5%,1%
O=C(CN1C(=O)C2CCCCC2C1=O)N1CCN(c2ccc(F)cc2)CC1 (stereo unspecified),·,·,-12%,·,2%,·
Cc1c(Cl)cccc1NC(=O)C[C@H]1Sc2ccccc2NC1=O,·,·,18%[13.5 µM],-1%,-6%,-2%[11.4 µM]
S=c1nc(-c2ccccc2Br)[nH][nH]1,4,?,10µM*,13µM*,-1%,-7%
CCCn1c(C)cc(-c2csc(N)n2)c1C,17,-2,11µM*,-25%,14%[38.3 µM],-14%
Nc1nc(=O)n(C2OC(CO)C(O)C2O)cc1Cl (stereo unspecified),·,·,5%,-5%,1%,-1%
COc1ccc(Oc2coc3cc(OC(=O)/C=C/c4ccccc4)ccc3c2=O)cc1,4,-81*,6%,-1%,4%,-5%
Cc1sc2nc(C3CC3)nc(SCC(=O)NCc3ccco3)c2c1C,-7,-17,?,-17%,12%[38.3 µM],-12%
O=C(COc1ccc(S(=O)(=O)NC2CCCCC2)cc1)Nc1ccc(C(F)(F)F)cc1,11,·,·,·,·,·
Cc1cn([C@H]2C[C@H](O)[C@@H](COC(N)=O)O2)c(=O)[nH]c1=O,·,·,19%[13.5 µM],-2%,0%,-3%[11.4 µM]

# Bioassay records deposited in PubChem BioAssay by National Center for Advancing Translational Sciences (NCATS).
